Screening data: PubChem, National Center for Advancing Translational Sciences (NCATS)
KCNH2 3.1 block: qHTS for Inhibitors of KCHN2 3.1: Mutant qHTS; Potassium voltage-gated channel subfamily H member 2, brain isoform KCNH2 3.1 (human); U2OS KCNH2 3.1, thallium flux FluxOr; hits give low values; activity change, % (tested at about 1.8 µM); 340,000 tested, 0.95% active; AID 720553, 2013;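 active = maximum activity change below -70%; inconclusive = maximum activity change from -70% to -50%; inactive = maximum activity change above -50%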;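 also: thallium influx rate constant from kinetic fluorescence after stimulation buffer; % is scaled to controls: 0 for no effect and ±100 for the full control effect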
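Channel expression came from 3.1 mutant virus (1.77 x 10^8 /mL) applied to suspended U2OS cells for 4 h. Flux was tracked with FluxOr dye plus Red40 quencher, and kinetic rate constants normalized to controls.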
12-LOX inh: Primary qHTS assay for inhibitors of human arachidonate 12S-lipoxygenase (ALOX12): Round 2; Polyunsaturated fatty acid lipoxygenase ALOX12 (Homo sapiens), P18054; purified 12hLO, xylenol orange hydroperoxide absorbance; Potency, µM (doses to about 108 µM), for the others: at the top dose activity change, negative = inhibition, actives largely listed as inhibitors; 580,000 tested, 1.1% active; also: potency is read from the fitted curve at half-maximal effect; % is scaled to controls: 0 for no effect and ±100 for the full control effect
Target sequence (P18054 whole entry, looked up): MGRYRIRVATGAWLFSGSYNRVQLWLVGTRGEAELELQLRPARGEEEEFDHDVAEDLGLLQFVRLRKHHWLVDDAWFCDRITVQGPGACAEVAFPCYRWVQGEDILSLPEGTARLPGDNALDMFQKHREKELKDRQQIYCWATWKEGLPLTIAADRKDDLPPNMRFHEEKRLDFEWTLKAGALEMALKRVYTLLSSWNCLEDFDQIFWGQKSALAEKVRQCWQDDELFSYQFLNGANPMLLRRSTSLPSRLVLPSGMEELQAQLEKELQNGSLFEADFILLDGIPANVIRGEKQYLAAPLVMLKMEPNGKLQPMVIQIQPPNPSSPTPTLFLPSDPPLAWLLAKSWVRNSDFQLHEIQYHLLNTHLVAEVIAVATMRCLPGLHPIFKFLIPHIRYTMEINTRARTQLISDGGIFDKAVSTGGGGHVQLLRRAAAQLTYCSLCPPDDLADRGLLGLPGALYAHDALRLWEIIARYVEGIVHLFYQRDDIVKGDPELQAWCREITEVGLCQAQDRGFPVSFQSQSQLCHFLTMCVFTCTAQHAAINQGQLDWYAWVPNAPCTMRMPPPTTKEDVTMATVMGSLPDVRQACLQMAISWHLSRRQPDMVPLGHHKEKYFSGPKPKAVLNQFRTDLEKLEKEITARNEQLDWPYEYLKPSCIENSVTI
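Purified human 12hLO at 150 nM in 25 mM Hepes, 0.01% Triton X-100, pH 7.0, preincubated 15 min at room temperature with compound. Reaction started with 40 uM arachidonic acid, 30 min at room temperature. Hydroperoxide measured by Fe-xylenol orange, 573/405 nm absorbance ratio.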
KCNH2 WT inh: qHTS for Inhibitors of KCHN2 3.1: Wildtype qHTS; Voltage-gated inwardly rectifying potassium channel KCNH2 (Homo sapiens), Q12809; U2OS, BacMam KCNH2, thallium flux FluxOr; hits give low values; activity change, % at 1.84 µM; 340,000 tested, 0.37% active; AID 720551, 2013;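 active = maximum activity change below -70%; inconclusive = maximum activity change between -70% and -50%; inactive = maximum activity change above -50%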; also: % is scaled to controls: 0 for no effect and ±100 for the full control effect
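U2OS cells were transduced with wild-type KCNH2 virus (2.03 x 10^8 / mL) for 4 h at room temperature, then cultured overnight at 37 C. Thallium flux was read with FluxOr dye. Rate constants were normalized to DMSO controls.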
A-T KAP1 phos: qHTS Assay for Identifying a Potential Treatment of Ataxia-Telangiectasia; F2112 A-T fibroblasts, KAP-1 phosphorylation AlphaLISA; neocarzinostatin DNA damage 30 min before lysis; Potency, µM (titrated, usually from 57.5 µM), for the others: at the top dose activation, hits mostly activators; 320,000 tested, 0.19% active; AID 485349, 2010; also: potency is read from the fitted curve at half-maximal effect; % of control where 0% means no effect; nearly all actives have a fitted effect of over 45% in size
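ATM-like activity read as KAP-1 phosphorylation via AlphaLISA donor/acceptor antibody pairs after lysis and 6 hr at 25C. Cells were ATM-null patient fibroblasts (F2112, hTERT), dosed 60 min, then exposed to the DSB inducer NCS for 30 min.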
Starred values were filed as active, the others as inactive; i = inactive; ? = inconclusive; . = no result shown; [ ] = remark or other dose. Hits are enriched below; roughly 1.8% of the tested compounds scored in any of these assays. Unless noted, calls follow the shape of the dose curve; as a rule, active = well fitted curve in the direction sought with a large enough effect; inconclusive = small, poorly fitted or top-dose-only effect, or another doubt; inactive = no such curve, though single readings can be large; an effect the other way counts as inactive or inconclusive.

SMILES	KCNH2 3.1 block	12-LOX inh	KCNH2 WT inh	A-T KAP1 phos
COc1cc2c(cc1OC)C(C[C@H]1CN(C(=O)c3ccco3)CC[C@H]1CC(=O)O)=NCC2	.	56µM*	.	.
Cc1cc(-c2csc(N)n2)c(C)n1-c1c(C)n(C)n(-c2ccccc2)c1=O	.	-27%	.	.
Nc1nccnc1C(=O)NCC1CC2c3ccccc3C1c1ccccc12 (centres undefined)	.	-7%	.	.
Cc1ccncc1-c1c(C)nn2c1N(Cc1ccc(C(=O)O)cc1)CCC2	.	16µM*	.	.
CCN(CC)S(=O)(=O)c1ccc(OC(C)C)c(NC(=O)c2ccc3c(c2)NC(=O)C(C)S3)c1 (centres undefined)	.	-28%	.	.
Cc1nc(C)c(C(=O)NC2CC(c3nnc(Cn4ccnc4)n3C)C2)s1 (centres undefined)	.	46%	.	.
CCOc1ccc(C(=O)Nc2ccccc2N2CCN(C(=O)c3ccccc3)CC2)cc1[N+](=O)[O-]	-104*	3%	-92*	6%
CCn1cc(SCC(=O)Nc2cc(C)ccc2C)c2ccccc21	.	-1%	.	.
CCSc1nc2ccccc2n1CC(N)=O	22	24%	10	-2%
Cn1nnnc1SC(C(=O)Nc1ccc(F)cc1)c1ccccc1 (centres undefined)	15	1%	-1	-1%
O=C(COC(=O)c1cnc(Cl)c(Cl)c1)Nc1ccc(S(=O)(=O)N2CCCC2)cc1	-97*	-6%	18	-3%
Cc1ccc(-n2nc3cc(C)c(NC(=S)NC(=O)/C=C/c4ccco4)cc3n2)cc1	2	45µM*	9	2%
CC(C)c1nnc(NC(=O)c2cc(=O)[nH]c3ccccc23)s1	.	-16%	.	.
O=C(Cc1n[nH]c(=O)c2ccccc12)NCC(=O)N1CCN(c2ccc(F)cc2)CC1	.	-1%	.	.
Cc1ccc(C(=O)N2CCC3(CC2)NC(=O)N(c2cccc(F)c2)N3)cc1	.	2.5µM*	.	.
Cc1cc(C)nc(SCC(=O)c2ccc(O)c(O)c2)n1	8	8.9µM*	-11	9%
COc1ccc(/C=N/Nc2nc(=O)[nH]nc2C)cc1OC	-8	22%	0	7.1µM*
COCCCn1c(=S)[nH]c2sc3c(c2c1=O)CCCS3	5	45µM*	2	-16%
CC(=O)Oc1cc2c(cc1Cl)C(c1cccs1)CC1(CC(C)(C)NC(=S)N1)O2 (centres undefined)	-33	32µM*	-8	3%
CCN1C(=O)CC(Sc2ccccc2C(=O)O)C1=O (centres undefined)	-104*	-8%	-19	5%
CC(=O)c1ccc(S(=O)(=O)N2CCN(c3ccnc4cc(Cl)ccc34)CC2)cc1	-98*	-3%	-123*	.
Nc1cccc(P(=O)(c2ccccc2)c2ccccc2)c1	-11	0%	1	2%
N#CC(C#N)=C1NC(N)=C(C#N)C(c2ccccc2)=C1C#N	.	6.3µM*	.	-2%
COCCNC(=O)C[C@@H]1C[C@@H](C(C)C)[C@H](CNS(=O)(=O)c2ccc(OC)cc2)C=C1C	.	0%	.	.
O=C(OCC(=O)C12CC3CC(CC(C3)C1)C2)c1c(F)cccc1F	.	-2%	.	.
SMILES	KCNH2 3.1 block	12-LOX inh	KCNH2 WT inh	A-T KAP1 phos
S=c1[nH]nc(C2CCCCC2)n1/N=C/c1ccc(Cl)cc1	0	0%	-7	-1%
O=C(OCC(=O)N1CCCC1=O)c1cc(-c2ccco2)nc2ccccc12	.	5.6µM*	.	.
CCOc1ccc(C(=O)N2CCC3(CC2)NC(=O)N(c2ccc(F)cc2)N3)cc1	.	2.2µM*	.	.
O=C(Nc1ccccc1)N[C@H]1[C@H](O)[C@@H](N2CCN(c3ccccc3)CC2)[C@@H]2OC[C@H]1O2	.	112µM*	.	.
CS(=O)(=O)N1CCN(c2ccnc3cc(Cl)ccc23)CC1	-17	-10%	-11	1%
O=C(CSc1n[nH]c(-c2ccccc2)n1)N1CCCC1c1ccc2c(c1)OCCO2 (centres undefined)	.	7%	.	.
COc1ccc2[nH]c3c(c2c1)CCNC31CCN(C(=O)c2cccnc2C)CC1	.	48%	.	.
Cn1ncc2c(N[C@@H](Cc3ccccc3)C(N)=O)nc(-c3ccncc3)nc21	.	15%	.	.
CC(=O)c1ccc(N2CCN(C(=O)c3nn(Cc4ccccc4)c(=O)c4ccccc34)CC2)cc1	-86*	-14%	?	2%
